This note sets out measurements from PubChem BioAssay (Tox21).

Assay [1] is described as follows: Human pregnane X receptor (PXR) small molecule agonists, qHTS cell viability counter screen (AID 1346977). Further: nearly all actives have a fitted effect of over 50% in size. Further: potency means the concentration at half of the fitted maximal effect. The note with it: PXR-Luc HepG2 viability, CellTiter-Fluor, 24 h; series mostly up to 92.4 µM. The method in brief:
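Tox21 qHTS format; PXR-Luc HepG2, 2,000/well, charcoal-stripped FBS 5%. Cpd exposure 24hr. Read: CellTiter-Fluor fluorescence, multiplexed with luciferase.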
A general note: In qHTS, concentration-response curves come from the screen itself.

The nature of assay [2]: Caspase-3/7 induction in HepG2 cells by small molecules, qHTS assay (AID 1346978). Further: nearly all actives have a fitted effect of over 15% in size. Further: potency means the concentration at half of the fitted maximal effect. To be noted: HepG2 caspase-3/7 activation, Caspase-Glo luminescence, 17 h; series mostly up to 92.4 µM. The method in brief:
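Wild-type HepG2 cells (2,000/well) were settled 5 h at 37 C, 5% CO2, then exposed to compounds in DMSO for 17 h. Caspase-3/7 activity was read by luminescence 30 min after adding Caspase-Glo 3/7 reagent at room temperature.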

Assay [3] in a line: Caspase-3/7 induction in CHO-K1 cells by small molecules, qHTS cell viability counter screen (AID 1346979). Further: nearly all actives have a fitted effect of over 35% in size. Further: potency means the concentration at half of the fitted maximal effect. The note with it: CellTiter-Fluor fluorescence, 17 h; series mostly up to 92.4 µM. The essentials: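 CellTiter-Fluor viability check, qHTS format: wild-type CHO-K1, 16hr compound treatment, 1hr reagent incubation, fluorescence read.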
Assay [4] in a line: Caspase-3/7 induction in CHO-K1 cells by small molecules, qHTS assay (AID 1346980). Further: nearly all actives have a fitted effect of over 15% in size. To be noted: CHO-K1 caspase-3/7 induction, Caspase-Glo luminescence, 17 h; series mostly up to 92.4 µM. The essentials: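 Wild-type cells were seeded at 1,500 per well and settled 5 hr at 37 C, 5% CO2, then exposed to DMSO-dissolved compounds for 17 hr. Caspase-Glo 3/7 reagent was added, and luminescence was read after 30min at room temperature.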

The nature of assay [5]: Caspase-3/7 induction in HepG2 cells by small molecules, qHTS cell viability counter screen (AID 1346981). Further: nearly all actives have a fitted effect of over 30% in size. Further: potency means the concentration at half of the fitted maximal effect. The note with it: CellTiter-Fluor fluorescence, 17 h; series mostly up to 92.4 µM. The method in brief: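 Wild-type HepG2 cells (2,000/well) were allowed to settle for 5 hr at 37 C, 5% CO2, then dosed with compounds in DMSO by pin transfer. After 16 hr at 37 C, CellTiter-Fluor was added and fluorescence read 1 hr later.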

In assay [6] the target is Nuclear receptor subfamily 1 group I member 2 (Homo sapiens) (UniProt O75469). Kind of assay: Human pregnane X receptor (PXR) small molecule agonists, qHTS assay (AID 1346982). Further: nearly all actives have a fitted effect of over 35% in size. Further: potency means the concentration at half of the fitted maximal effect. To be noted: PXR-Luc HepG2, CYP3A4 luciferase reporter, 24 h; series mostly up to 92.4 µM. The method in brief: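 PXR-Luc HepG2 cells (CYP3A4 promoter-driven luciferase) were seeded in medium with 5% charcoal-stripped FBS, left 5 hr at 37 C, then exposed to compounds in DMSO for 24 hr. Luminescence was read after ONE-Glo addition.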
Chain of Nuclear receptor subfamily 1 group I member 2 (Homo sapiens) (O75469 whole entry, looked up): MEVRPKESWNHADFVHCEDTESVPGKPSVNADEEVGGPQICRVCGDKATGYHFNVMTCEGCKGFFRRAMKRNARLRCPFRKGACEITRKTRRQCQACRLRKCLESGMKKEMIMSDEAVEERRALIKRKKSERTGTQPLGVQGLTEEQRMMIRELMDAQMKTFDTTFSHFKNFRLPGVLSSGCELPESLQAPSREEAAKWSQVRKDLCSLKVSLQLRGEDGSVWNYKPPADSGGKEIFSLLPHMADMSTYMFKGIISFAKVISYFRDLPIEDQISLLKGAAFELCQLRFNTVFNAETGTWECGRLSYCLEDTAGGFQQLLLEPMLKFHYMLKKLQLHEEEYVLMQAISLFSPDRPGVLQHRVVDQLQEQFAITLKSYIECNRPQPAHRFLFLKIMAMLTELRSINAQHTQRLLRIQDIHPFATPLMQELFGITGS

In assay [7] the target is Cytochrome P450 2D6 (Homo sapiens) (UniProt P10635). The assay can be described thus: Cytochrome P450 Family 2 Subfamily D Member 6 (CYP2D6) small molecule antagonists: luciferase reporter qHTS assay (AID 1671196). Further: nearly all actives have a fitted effect of over 50% in size. Further: potency means the concentration at half of the fitted maximal effect. The note with it: P450-Glo CYP2D6 enzyme assay, luciferin luminescence, 1 h; series mostly up to 115 µM. The method in brief: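 CYP2D6 enzyme–substrate mix was held with compound for 10 min at room temperature, then NADPH regeneration solution was added and the reaction ran 1 h at room temperature. Luciferin product was detected by luminescence after 20 min with detection reagent.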
Chain of Cytochrome P450 2D6 (Homo sapiens) (P10635 whole entry, looked up): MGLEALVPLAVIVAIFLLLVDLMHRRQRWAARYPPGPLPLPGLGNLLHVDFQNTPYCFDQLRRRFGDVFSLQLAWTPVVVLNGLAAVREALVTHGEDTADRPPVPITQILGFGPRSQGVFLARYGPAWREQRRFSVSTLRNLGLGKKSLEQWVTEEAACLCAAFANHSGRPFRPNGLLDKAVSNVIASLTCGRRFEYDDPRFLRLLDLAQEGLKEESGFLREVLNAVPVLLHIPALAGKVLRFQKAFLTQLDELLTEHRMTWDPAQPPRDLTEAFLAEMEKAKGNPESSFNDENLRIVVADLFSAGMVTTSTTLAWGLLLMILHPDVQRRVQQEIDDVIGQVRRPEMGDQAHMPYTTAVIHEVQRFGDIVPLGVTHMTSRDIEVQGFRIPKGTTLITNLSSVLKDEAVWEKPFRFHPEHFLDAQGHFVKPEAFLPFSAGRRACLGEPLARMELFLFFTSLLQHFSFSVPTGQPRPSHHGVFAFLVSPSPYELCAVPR

Assay [8] addresses Nuclear receptor subfamily 1 group I member 2 (Rattus norvegicus) (UniProt Q9R1A7). Kind of assay: Rat pregnane X receptor (rPXR) activation by small molecules, qHTS assay (AID 1346983). Further: nearly all actives have a fitted effect of over 20% in size. To be noted: rPXR luciferase reporter cells, One-Glo luminescence, 24 h; max activation: stronger effect = higher value. The method in brief: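 Cell-based rPXR luciferase reporter assay, 2,000 cells per well, rested 5hr at 37 C before compound addition in DMSO, then 24 hr at 37 C. One-Glo reagent was added and luminescence read after 30 min at room temperature.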

For assay [9], the target named is Nuclear receptor subfamily 1 group I member 2 (Homo sapiens) (UniProt O75469). The assay can be described thus: CYP3A4 induction through human pregnane X receptor (PXR) by small molecules, qHTS assay (AID 1346984). Further: nearly all actives have a fitted effect of over 40% in size. To be noted: DPX-2 HepG2 PXR, CYP3A4-luciferin luminescence, 24 h; series mostly up to 46.1 µM. The essentials: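 DPX-2 cells (HepG2 co-transfected with PXR and CYP3A4 promoter-luciferase) treated with compounds 24 h at 37C; luciferin-IPA CYP3A4 substrate 3uM final added for 3 h, then One-Glo; luminescence read. qHTS format.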

The target is the same in assay [10]. Kind of assay: Human pregnane X receptor (PXR) activation by small molecules, qHTS assay (AID 1346985). Further: nearly all actives have a fitted effect of over 40% in size. The note with it: DPX-2 HepG2 CYP3A4-luciferase, 24 h; series mostly up to 38.3 µM. The method in brief:
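DPX-2 cells (HepG2 co-transfected with a PXR response element and a CYP3A4-promoter luciferase construct) were seeded at 2,000 per well, rested 5 hr at 37C, then exposed to DMSO-dissolved compounds for 24 hr. Activation was read as luciferase luminescence.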

Where “and” joins values, the source holds several entries; their conditions need not be identical. Identical values can stand only once. Inconclusive results are not listed. The source holds several records for some structures; these can differ, active in one and inactive in another. Calls of active or inactive are those of the source. The call rests on the fitted dose curve; in most records, active means well fitted curve in the direction sought with a large enough effect in the repeat runs; inconclusive means weak or mixed curves; inactive means no such curve, though single readings can be large; an effect the other way counts as inactive or inconclusive.
On the % scale 0 is the no-effect control and ±100 the full control effect.

Chain of Nuclear receptor subfamily 1 group I member 2 (Rattus norvegicus) (Q9R1A7 whole entry, looked up): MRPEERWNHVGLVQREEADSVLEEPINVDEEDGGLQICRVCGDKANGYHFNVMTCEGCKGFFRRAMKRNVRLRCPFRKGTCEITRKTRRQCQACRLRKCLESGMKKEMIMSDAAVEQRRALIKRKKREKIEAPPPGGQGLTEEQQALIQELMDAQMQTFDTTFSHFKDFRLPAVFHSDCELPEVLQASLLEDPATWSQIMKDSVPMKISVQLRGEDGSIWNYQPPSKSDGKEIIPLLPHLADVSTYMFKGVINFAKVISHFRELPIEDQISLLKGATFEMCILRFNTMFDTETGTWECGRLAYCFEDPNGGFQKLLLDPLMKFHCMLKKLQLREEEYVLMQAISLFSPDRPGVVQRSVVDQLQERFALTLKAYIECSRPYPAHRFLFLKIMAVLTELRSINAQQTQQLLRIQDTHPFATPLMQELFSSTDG

For `CCOC(=O)C(C)Oc1ccc(Oc2cnc3cc(Cl)ccc3n2)cc1` (stereo not given), the Potency entry in assay [1], in assay [2], in assay [3], in assay [4], in [5] and in assay [6] was “inactive” throughout. For the same compound, the Potency in assay [7] is 32.5 µM (active).

Consider `O=C(O)CCCC(=O)O`, for which the Potency entry in assay [1], in assay [2], in [4], in assay [5] and in assay [6] was “inactive” throughout. In addition, in assay [7], the Potency is 22 µM (active) and inactive.

For the compound `COC(=O)C(C)Oc1ccc(Oc2ncc(C(F)(F)F)cc2Cl)cc1` (stereo not given), the Potency entry in assay [1], in assay [2], in [4] and in assay [5] was “inactive” throughout. Moreover, the Potency in [6] was 61.9 µM (active) and 61.1 µM (active).

For `O=C(CCCN1CCC(O)(c2ccc(Cl)cc2)CC1)c1ccc(F)cc1`, the Potency in [1] was 27.3 µM (active) and 23.7 µM (active); in assay [2] it was 54.5 µM (active) and inactive; in assay [5] it was 48.6 µM (active) and inactive. Further, the Potency result in [4] was “inactive”.

As to `Nc1ccc2c(O)cc(S(=O)(=O)O)cc2c1`, the Potency was 28.2 µM (active) and 21.7 µM (active) in assay [1]; 48.6 µM (active) and 19.3 µM (active) in [3]; 27.3 µM (active) and 21.7 µM (active) in [5]; 30.7 µM (active) in [6]; 35.6 µM (active) and 71 µM (active) in [7]. Moreover, the Potency entry in assay [2] and in assay [4] was “inactive” each time.

For the compound `NCCN`, the Potency entry in assay [1], in assay [2], in assay [4], in assay [5], in assay [6] and in assay [9] was “inactive” each time. Further, the Potency entry in [10] was “inactive”. For the same compound, in assay [8], the max activation was -1.7% (inactive). Besides, the Potency in assay [7] was 31.7 µM (active).

Turning to `Cc1ccc(C)c(O)c1`, the Potency entry in assay [1], in assay [2], in [4], in assay [5], in assay [6] and in [7] was “inactive” in each case.

For `CN(C)/N=N/c1nc[nH]c1C(N)=O`, the Potency result in assay [1], in assay [2], in assay [4], in assay [5], in assay [6] and in assay [9] was “inactive” in each case. The Potency result in assay [10] and in [7] was “inactive” in each case. The max activation in assay [8] is -1.32% (inactive).

Turning to `O=C(O)c1ccc(O)cc1`, the Potency result in assay [1], in [2], in [4], in [5], in assay [6] and in assay [7] was “inactive” throughout.

Turning to `O=C1OC2(c3ccccc31)c1cc(I)c(O)c(I)c1Oc1c2cc(I)c(O)c1I`, the Potency in assay [1] was 7.78 µM (active) [middle of 4 runs]; in assay [5] it was 13.3 µM (active) [middle of 4 runs]; in assay [7] it was 28.3 µM (active) and 36 µM (active). For the same compound, the Potency result in assay [2], in [4] and in assay [6] was “inactive” in each case.

For `C=C[C@H]1CN2CC[C@H]1C[C@@H]2[C@@H](O)c1ccnc2ccc(OC)cc12`, the Potency entry in [1], in [2], in assay [3], in assay [4] and in assay [5] was “inactive” each time. In addition, the max activation in assay [8] is -2.45% (inactive).

`CCc1cccc2c3c([nH]c12)C(CC)(CC(=O)O)OCC3` (stereo not given): the Potency result in assay [1], in [3], in assay [4], in assay [5], in assay [6] and in assay [9] was “inactive” each time. The Potency entry in [10] is “inactive”. For the same compound, the max activation in [8] was 1.85% (inactive). Besides, the Potency in [7] is 20 µM (active) and inactive.

`CCCCCCCCCCC(CO)CCCCCCCC` (stereo not given): the Potency entry in assay [1], in assay [3], in [4], in assay [5], in [6] and in assay [9] was “inactive” throughout. Also, the Potency result in [10] and in assay [7] was “inactive” in each case. Besides, in assay [8], the max activation is -1.75% (inactive).

As for `Nc1cc(Cl)c(N)c(Cl)c1`, the Potency result in assay [1], in [2], in [3], in [4] and in [5] was “inactive” throughout. For the same compound, the Potency in assay [6] is 68 µM (active) and 54.5 µM (active); in assay [7], 25 µM (active).

As for `CN(C)C`, the Potency entry in assay [1], in assay [2], in assay [3], in assay [4], in assay [5] and in [6] was “inactive” each time. For the same compound, the Potency result in [7] is “inactive”.

Take `CC1(C)OC(=O)NC1=O`: the Potency entry in assay [1], in assay [2], in assay [4], in assay [5] and in [7] was “inactive” in each case.

Regarding `CC(=O)O[C@]1(C(C)=O)CC[C@H]2[C@@H]3C=C(Cl)C4=CC(=O)CC[C@]4(C)[C@H]3CC[C@@]21C`, the Potency entry in assay [1], in [2], in [4], in assay [9], in assay [10] and in assay [7] was “inactive” each time. Further, the Potency in assay [5] is 61 µM (active) and inactive; in [6], 68.5 µM (active) and inactive.

Consider `Cc1ccc(S(=O)(=O)NCl)cc1`, for which the Potency entry in [1], in [3], in assay [4], in assay [5], in assay [6] and in assay [9] was “inactive” each time. For the same compound, the Potency entry in assay [10] and in assay [7] was “inactive” each time. The max activation in assay [8] was 4.18% (inactive).
